HT1080 IDH1KD tx: qHTS for induction of synthetic lethality in tumor cells producing 2HG: qHTS for the HT-1080-IDH1KD cell line; HT-1080 IDH1 knockdown viability, ATP luminescence, 48 h; Potency, µM (series often up to 46.1 µM), without a hit: at the top dose activity, negative = toxicity, usual class: cytotoxic; actives 2% (n = 360,000);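 also: potency is read from the fitted curve at half-maximal effect; 0% = DMSO wells and -100% = cell-free medium wells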
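IDH1KD HT-1080 cells, 750/well, RPMI + 5% FBS; compound pinned after 2 h settling; 48 h, 37 °C; CellTiter-Glo luminescence; % activity normalised to DMSO and no-cell wells; curves fitted, classed by r2 and efficacy.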
DT40 TDP1 CPT: qHTS for Inhibitors of human tyrosyl-DNA phosphodiesterase 1 (TDP1): qHTS in cells in presence of CPT; AID 686979, 2013; Potency, µM (doses to about 46.2 µM), for inactives: at the highest dose activity change, negative = growth inhibition, actives largely listed as inhibitors; actives 12% (n = 420,000); chicken DT40 Tdp1-/-;hTDP1 cells + 20 nM CPT, ATP luminescence, 48 h; also: potency is read from the fitted curve at half-maximal effect; nearly all actives have a fitted effect of over 55% in size
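Cell growth measured by CellTiter-Glo luminescence after a minimum 48 h, 37 C compound exposure with 20 nM CPT in Tdp1-knockout DT40 cells stably expressing hTDP1, seeded 400/well; qHTS titration format.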
HT1080NT lethal: qHTS for induction of synthetic lethality in tumor cells producing 2HG: qHTS for the HT-1080-NT fibrosarcoma cell line | HT-1080-NT fibrosarcoma viability, CellTiter-Glo ATP luminescence, 48 h | Potency, µM (series often up to 46.1 µM), inactives show at the top dose activity, negative = less viability, actives largely listed as cytotoxic | actives 1.6% (n = 360,000);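 also: NT is the 2HG producing partner of a matched IDH1 knockdown line; potency is read from the fitted curve at half-maximal effect; 0% = DMSO-treated cells and -100% = media-only wells without cells; nearly all actives have a fitted effect of over 55% in size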
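HT-1080-NT; 750 cells/well; 5% FBS RPMI; 48 h compound, 37 degrees C; CellTiter-Glo luminescence; curve fitting and curve-class assignment.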
IL1B secr inh: qHTS for Inhibitors of Inflammasome Signaling: IL-1-beta AlphaLISA Primary Screen; THP-1 LPS/ATP IL-1B secretion, AlphaLISA, 16 h; hits give low values; activity change, % at 57.5 µM; actives 4.7% (n = 360,000); in the data active = activity change below about -50%; inconclusive = mostly about -30% to -49%
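THP-1 cells pretreated 1 hr with compounds (up to 57.5 uM final), then stimulated with LPS (250 ng/mL final) plus ATP (1.25 mM final); secreted IL-1B measured by AlphaLISA after 16 hr, decreased signal indicating inhibition.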
TDP1 cell noCPT: qHTS for Inhibitors of human tyrosyl-DNA phosphodiesterase 1 (TDP1): qHTS in cells in absence of CPT | DT40 Tdp1-/- hTDP1 cells, no CPT, ATP luminescence, 48 h | Potency, µM (top dose mostly 46.2 µM), for the others: at the highest dose activity change, negative = growth inhibition, hits mostly inhibitors | actives 15% (n = 420,000); also: potency is read from the fitted curve at half-maximal effect; nearly all actives have a fitted effect of over 55% in size
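Chicken DT40 Tdp1-/- cells complemented with human TDP1, screened without camptothecin (DMSO vehicle only), 400 cells/well. Compounds pin-transferred, cells incubated at 37 °C for at least 48 hr. Growth read as ATP-dependent luminescence (CellTiter-Glo, 30 min at RT).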
* hit, by the source's call; ? = inconclusive; . = no result shown; [ ] = dose if it differs, or a comment. A selection: hits, their analogues and other compounds. The true share with any hit is near 19%. Unless noted, calls follow the shape of the dose curve; as a rule, active = well fitted curve in the direction sought with a large enough effect; inconclusive = small, poorly fitted or top-dose-only effect, or another doubt; inactive = no such curve, though single readings can be large; an effect the other way counts as inactive or inconclusive. Unless noted, % is scaled to controls: 0 for no effect and ±100 for the full control effect.

SMILES | HT1080 IDH1KD tx | DT40 TDP1 CPT | HT1080NT lethal | IL1B secr inh | TDP1 cell noCPT
CCNc1ncc2ncc(=O)n(C3CC3)c2n1 | . | ? | . | . | -8%
COc1ccc(CCC(C)NCc2cc(OC)cc(OC)c2)cc1 (stereo unspecified) | -3% | ? | 1% | -17 | ?
O=C(OCC(=O)N1CCN(C(=O)c2ccco2)CC1)c1cc(-c2cccc(Br)c2)nc2ccccc12 | -18% | ? | -16% | -67* | -19%
Cc1cc(NC(=O)CSc2nnc(-c3ccccc3F)n2N)no1 | 2% | 13% | 2% | 5 | 5%
O=C(c1cc2ccccc2cc1O)N1CCN(c2cccc(Cl)c2)CC1 | 2% | ? | 11% | -1 | ?
O=C(C[C@@H]1C/C=C\CCC(=O)OC[C@@H]2CCCN2C1=O)N[C@H](CO)Cc1ccccc1 | 2% | 20% | 3% | 15 | 2%
CC1(C(=O)NCc2ccc(F)c(F)c2)Cc2c(-c3ccccc3)ccnc2O1 (stereo unspecified) | ? | 10µM* | ? | 20 | 6.5µM*
CCN(CC)c1cc2c(cc1F)c(=O)c(S(=O)(=O)c1cc(C)ccc1C)cn2Cc1ccccc1 | . | ? | . | . | 18µM*
Cc1nc2cnc(N3CCN(C)CC3)nc2n(-c2ccccc2)c1=O | . | 10% | . | . | -15%
COC(=O)c1cnn2c(C(F)(F)F)cc(-c3ccccc3)nc12 | ? | -27% | ? | 16 | -7%
Cc1oc(-c2ccccc2Cl)nc1CS(=O)CC(=O)NCc1ccccc1Cl (stereo unspecified) | -5% | ? | 3% | . | ?
Cc1ccc(N(C(C)C(=O)O)S(=O)(=O)c2c(C)n[nH]c2C)cc1 (stereo unspecified) | 2% | 0% | 1% | -4 | -3%
CN(C)C(=O)/C(=C\c1ccc(-c2cccc([N+](=O)[O-])c2)o1)NC(=O)c1ccccc1 | -9% | 15µM* | 0% | -16 | 16µM*
Cc1cc(N2CCN(S(=O)(=O)c3ccccc3)CC2)c2ccccc2n1 | ? | 16µM* | ? | -15 | 18µM*
Cc1ccc(NC(=O)c2cccc3c2-c2ccccc2C3=O)cc1C | -12% | ? | -14% | 50 | ?
CCOc1cccc(/C=N/NC(=S)Nc2ccccc2[N+](=O)[O-])c1O | 16µM* | 9.2µM* | ? | 147 | 8.2µM*
Cc1cc(Br)c(NC(=O)CSc2n[nH]c(N)n2)c(Br)c1 | 5% | -23% | -8% | 0 | 0%
COc1ccc(-n2c(CCc3ccccc3)nnc2SCC(=O)c2ccc(Cl)cc2)cc1 | -7% | ? | 8% | ? | ?
O=C(NC(c1ccc(Cl)cc1)c1cnccn1)C1CCN(CCCOc2ccccc2)CC1 (stereo unspecified) | ? | 23µM* | ? | -58* | 21µM*
CC1(C(=O)O)CCCN1C(=O)c1cccc2ccccc12 (stereo unspecified) | 8% | -13% | 12% | 23 | 1%
O=C(O)COC(=O)C1C(c2ccccc2)C(C(=O)O)C1c1ccccc1 (stereo unspecified) | -1% | -2% | 15% | -4 | 0%
COc1ccc(OC)c(NC(=O)c2sc3ncnc(N4CCN(c5ccccn5)CC4)c3c2C)c1 | 17% | ? | ? | 14 | 21µM*
CC(=O)Nc1cccc(Nc2nc3ccccc3n3c(C)nnc23)c1 | . | 2.6µM* | . | . | 2.3µM*
CCN(Cc1nc2cc(Cl)ccc2c(=O)[nH]1)C(=O)COc1ccccc1Cc1ccccc1 | -22% | ? | 2%[9.24 µM] | -1 | ?
CCc1ccc(C2c3[nH]c4ccccc4c3CCN2C(=O)CNC(N)=O)cc1 (stereo unspecified) | -19% | -14% | -9% | -57* | -7%
SMILES | HT1080 IDH1KD tx | DT40 TDP1 CPT | HT1080NT lethal | IL1B secr inh | TDP1 cell noCPT
CCOc1cccc(-c2nn(-c3ccccc3)cc2/C=C(/C#N)C(=O)NCCCn2ccnc2)c1 | ? | ? | 26µM* | -99* | ?
CN(CC(=O)Nc1ccc(F)cc1)C(=O)c1cc(-c2ccco2)nc2ccccc12 | -19% | -6% | -9% | -14 | ?
O=C1CC(c2ccco2)CC(O)=C1C=Nc1cc(Cl)ccc1O (stereo unspecified) | -27% | 15µM* | -1% | 21 | 18µM*
CCn1c(SCC(=O)NC2CC2)nnc1-c1ccc(OC)cc1 | 2% | -9% | -3% | 0 | -12%
Cc1nn(CC(=O)NCCCN2CCCC2)c(=O)c2nn(-c3ccccc3)c(C)c12 | 10% | 2% | 8% | -10 | 34%
COc1ccc(S(=O)(=O)N2CCCCCC2)cc1C(=O)N(C)CC(=O)Nc1cc(C)ccc1C | -10% | ? | -1% | -14 | -20%
O=C1Cc2ccccc2C(=O)N1c1ccc(F)cc1Cl | 16% | ? | 22% | -9 | 16µM*
CCN(CC)CCCNC(=O)/C=C/C(=O)O | 3% | 18µM* | -4% | -1 | 21µM*
CCN(CC(=O)Nc1ccccc1OC)C(=O)CN1C(=O)NC(C)(c2ccc3ccccc3c2)C1=O (stereo unspecified) | 5% | -13% | -3% | 0 | ?
Cc1c(C(=O)NCc2ccccc2Cl)sc2nc(-c3ccc(F)cc3)cn12 | . | ? | . | . | 16µM*
COCCN1C=C(C(=O)OC)C(c2ccccc2C(F)(F)F)C(C(=O)OC)=C1 | 18% | ? | 13% | -6 | ?
COc1cccc(C(c2nnnn2Cc2ccccc2)N2CCN(C(=O)c3ccco3)CC2)c1OC (stereo unspecified) | -14% | ? | -11% | -12 | 23µM*
Cc1cccc(C)c1NC(=O)C(c1ccnc2ccccc12)n1c(=O)c(-c2ccco2)nc2ccccc21 (stereo unspecified) | -17% | ? | -18% | -8 | 16µM*
Cc1ccc(C(=O)NNC(=S)NC(=O)c2ccco2)cc1 | ? | 7.3µM* | ? | 97 | 12µM*
COc1ccc(OC)c(NC(=O)C(=O)c2cn(CC(=O)N3CCCC3)c3ccccc23)c1 | -8% | ? | -2% | -19 | ?
CN(C)S(=O)(=O)c1ccc(-c2cn3ccccc3n2)cc1 | ? | -29% | ? | 8 | ?
Cc1ccc(-n2nc3c(=O)n(CCCC(=O)NCc4cccc(Cl)c4)nc(C)c3c2C)cc1 | ? | 23µM* | -12% | -23 | ?
CCOC(=O)Cn1nc(NC(=O)c2ccc3c(c2)OCO3)cc1C | -18% | ? | -13% | 0 | ?
COc1cc2c(cc1OC)CN(C(=O)CCCOc1ccc(Cl)cc1Cl)CC2 | ? | 16µM* | ? | ? | 18µM*
COc1ccccc1N(CC(=O)Nc1ccc(C)c(Cl)c1)S(=O)(=O)c1ccc(C)cc1 | . | 21µM* | . | . | 18µM*
Cc1c(O)cc2c(c1O)C(=O)CC(c1ccccc1)O2 (stereo unspecified) | 23µM* | 5.8µM* | ? | 63 | 5.8µM*
COc1ccccc1C1CN(Cc2cccc(O)c2)Cc2ccccc2O1 (stereo unspecified) | . | -3%[9.04 µM] | . | . | 16µM*
